Measurements taken from PubChem BioAssay (NCI).
About 83,000 compounds went through this panel and 20% of them were active in at least one assay; those are over-represented in the sample as a whole.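 Step 1: grow cells in 96-well plates. Step 2: add test compound at a single concentration. Step 3: incubate 48 h. Step 4: record percent growth.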 Active and inactive are the calls of the source. How the source made its calls: active means growth percent below 10; inactive means the rest.

Each molecule was assayed on HT29 colon (assay: NCI-60 one-dose screen, 48 h (100 = growth as untreated, 0 = no growth, -100 = all killed)). Conditions: 10 µM.

SMILES | growth
Cc1c(-c2ccccc2)[nH]c2ccccc12 | 103% (inactive)
COc1ccc(N)c2c1C(=O)c1ccccc1C2=O | 93.6% (inactive)
CC[C@@]1(OC(=O)CN(C)C)C(=O)OCc2c1cc1n(c2=O)Cc2cc3c(N)cccc3nc2-1 | 4.94% (active)
N#CC(=C1C=CC(=NO)C=C1)c1ccccc1 | 1.57% (active)
Cc1cc(N=C2C=CC(=[N+](C)C)C=C2)c(N)cc1N | 93.8% (inactive)
COc1cc(N)ccc1Nc1c2ccccc2nc2ccccc12 | -62.4% (active)
O=C1C=CC(=O)N1c1ccc(N2C(=O)C=CC2=O)cc1 | 105% (inactive)
Cc1cc(Cl)ccc1NC(=O)/C(Cl)=C1/Sc2ccccc2NC1=O | 107% (inactive)
O=C(CNS(=O)(=O)Cc1ccccc1)NNc1ccccc1 | 81.5% (inactive)
Cc1cc(C)c(N2C(=O)CC(Sc3ccccc3N)C2=O)c(C)c1 (stereo unspecified) | 66.2% (inactive)
O=C1c2ccccc2CCC1(Br)Br | 12% (inactive)
O=C(NC(=S)Nc1ccccn1)c1ccccc1 | 87.5% (inactive)
ClCCn1c(CCl)nc2ccc(Cl)cc21 | -59.8% (active)
N#C/C(=C/N1C(=O)/C(=C/c2ccc([N+](=O)[O-])cc2)SC1=S)c1nc2ccccc2s1 | 98.6% (inactive)
CN(C)CCNc1cccc2sc3ccc(O)cc3c(=O)c12 | 6.36% (active)
NCc1c(O)ccc2ccccc12 | 103% (inactive)
CN(CC(=O)O)c1ccc(/C=C/c2ccnc3ccccc23)cc1 | 88.6% (inactive)

What follows are molecules tested on SNB-75 CNS in the same assay as above. Conditions: 10 µM.

SMILES | growth
Cc1c(-c2ccccc2)[nH]c2ccccc12 | 89.9% (inactive)
COc1ccc(C(C#N)=C2C=CC(=NO)C=C2)cc1 | 91.6% (inactive)
COc1ccc(N)c2c1C(=O)c1ccccc1C2=O | 95.6% (inactive)
CC[C@@]1(OC(=O)CN(C)C)C(=O)OCc2c1cc1n(c2=O)Cc2cc3c(N)cccc3nc2-1 | -10.5% (active)
N#CC(=C1C=CC(=NO)C=C1)c1ccccc1 | -1.66% (active)
Cc1cc(N=C2C=CC(=[N+](C)C)C=C2)c(N)cc1N | 102% (inactive)
COc1cc(N)ccc1Nc1c2ccccc2nc2ccccc12 | 91% (inactive)
O=C1C=CC(=O)N1c1ccc(N2C(=O)C=CC2=O)cc1 | 95.6% (inactive)
Cc1cc(Cl)ccc1NC(=O)/C(Cl)=C1/Sc2ccccc2NC1=O | 70.8% (inactive)
O=C(CNS(=O)(=O)Cc1ccccc1)NNc1ccccc1 | 76.8% (inactive)
Cc1cc(C)c(N2C(=O)CC(Sc3ccccc3N)C2=O)c(C)c1 (stereo unspecified) | 55.7% (inactive)
O=C1c2ccccc2CCC1(Br)Br | 56.6% (inactive)
O=C(NC(=S)Nc1ccccn1)c1ccccc1 | 74.8% (inactive)
ClCCn1c(CCl)nc2ccc(Cl)cc21 | 20.7% (inactive)
N#C/C(=C/N1C(=O)/C(=C/c2ccc([N+](=O)[O-])cc2)SC1=S)c1nc2ccccc2s1 | 84.5% (inactive)
CN(C)CCNc1cccc2sc3ccc(O)cc3c(=O)c12 | 31.8% (inactive)
NCc1c(O)ccc2ccccc12 | 73.5% (inactive)
CN(CC(=O)O)c1ccc(/C=C/c2ccnc3ccccc23)cc1 | 90.3% (inactive)

Each molecule was assayed on SNB-19 CNS in the same assay as above. Conditions: 10 µM.

SMILES | growth
Cc1c(-c2ccccc2)[nH]c2ccccc12 | 110% (inactive)
COc1ccc(C(C#N)=C2C=CC(=NO)C=C2)cc1 | 111% (inactive)
COc1ccc(N)c2c1C(=O)c1ccccc1C2=O | 101% (inactive)
CC[C@@]1(OC(=O)CN(C)C)C(=O)OCc2c1cc1n(c2=O)Cc2cc3c(N)cccc3nc2-1 | 11.2% (inactive)
N#CC(=C1C=CC(=NO)C=C1)c1ccccc1 | 59.6% (inactive)
Cc1cc(N=C2C=CC(=[N+](C)C)C=C2)c(N)cc1N | 87.3% (inactive)
COc1cc(N)ccc1Nc1c2ccccc2nc2ccccc12 | 99.7% (inactive)
Cc1cc(Cl)ccc1NC(=O)/C(Cl)=C1/Sc2ccccc2NC1=O | 94% (inactive)
O=C(CNS(=O)(=O)Cc1ccccc1)NNc1ccccc1 | 88.3% (inactive)
Cc1cc(C)c(N2C(=O)CC(Sc3ccccc3N)C2=O)c(C)c1 (stereo unspecified) | 83.1% (inactive)
O=C1c2ccccc2CCC1(Br)Br | 89.4% (inactive)
O=C(NC(=S)Nc1ccccn1)c1ccccc1 | 95.4% (inactive)
ClCCn1c(CCl)nc2ccc(Cl)cc21 | 47.9% (inactive)
N#C/C(=C/N1C(=O)/C(=C/c2ccc([N+](=O)[O-])cc2)SC1=S)c1nc2ccccc2s1 | 86.4% (inactive)
CN(C)CCNc1cccc2sc3ccc(O)cc3c(=O)c12 | 57.4% (inactive)
CN(CC(=O)O)c1ccc(/C=C/c2ccnc3ccccc23)cc1 | 87.9% (inactive)

The molecules below were run on U251 CNS in the same assay as above. Conditions: 10 µM.

SMILES | growth
Cc1c(-c2ccccc2)[nH]c2ccccc12 | 106% (inactive)
COc1ccc(C(C#N)=C2C=CC(=NO)C=C2)cc1 | 53.9% (inactive)
COc1ccc(N)c2c1C(=O)c1ccccc1C2=O | 97.9% (inactive)
CC[C@@]1(OC(=O)CN(C)C)C(=O)OCc2c1cc1n(c2=O)Cc2cc3c(N)cccc3nc2-1 | 3.98% (active)
N#CC(=C1C=CC(=NO)C=C1)c1ccccc1 | 9.88% (active)
Cc1cc(N=C2C=CC(=[N+](C)C)C=C2)c(N)cc1N | 93.2% (inactive)
O=C1C=CC(=O)N1c1ccc(N2C(=O)C=CC2=O)cc1 | 101% (inactive)
Cc1cc(Cl)ccc1NC(=O)/C(Cl)=C1/Sc2ccccc2NC1=O | 94.7% (inactive)
O=C(CNS(=O)(=O)Cc1ccccc1)NNc1ccccc1 | 82.7% (inactive)
Cc1cc(C)c(N2C(=O)CC(Sc3ccccc3N)C2=O)c(C)c1 (stereo unspecified) | 81.3% (inactive)
O=C(NC(=S)Nc1ccccn1)c1ccccc1 | 94.9% (inactive)
ClCCn1c(CCl)nc2ccc(Cl)cc21 | -67.2% (active)
N#C/C(=C/N1C(=O)/C(=C/c2ccc([N+](=O)[O-])cc2)SC1=S)c1nc2ccccc2s1 | 69.4% (inactive)
NCc1c(O)ccc2ccccc12 | 103% (inactive)
CN(CC(=O)O)c1ccc(/C=C/c2ccnc3ccccc23)cc1 | 80.3% (inactive)
